# Results from PubChem BioAssay AID504340 (NMMLSC, 2011).
# Values without a mark were called inactive.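 Rule for the calls: active = GFP response above 150% of the DMSO control; inconclusive = Under 70 cell events counted for a yeast strain; inactive = the rest.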
# Assay: yeast TOR pathway CIT2-GFP reporter retest – flow cytometry, third cherry pick, single plex, confirmation (AID 504340);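 note: median GFP fluorescence over all cells with no mother versus daughter split; sample signal as a ratio to the plate DMSO mean so 100% equals DMSO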
# Settings: S. cerevisiae CIT2-GFP strain, 3 h, at 10 µM, active compounds read high
row,SMILES,GFP response vs DMSO [%]
1,Cc1ccc2c(c1N)C(=O)c1ccccc1C2=O,109
2,CCN1CCN(c2ncnc3ccc(Br)cc23)CC1,109
3,CN1CCN(c2ncnc3ccc(Br)cc23)CC1,103
4,CN(C)C(=O)Oc1ccnc2cc(Cl)ccc12,106
5,CN(C)C(=O)Oc1ccc(Cl)c2cccnc12,104
6,C/C(O)=C(\C#N)C(=O)Nc1cc(Br)ccc1Br,116
